CBFb RUNX1 block – CBF-beta/RUNX1 interaction disruption | Potency, µM (doses to about 59.8 µM), actives largely listed as inhibitors | Q01196+Q13951 | 230,000 tested, under 10 active | AlphaScreen CBFb-His/RUNX1-biotin binding, biochemical
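Bead-based AlphaScreen assay; binding partners His-tagged CBF-beta and biotinylated RUNX1 at 30 nM each. Compound exposure 15 min after a 20-min protein preincubation; bead step 90 min; all steps at room temperature.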
JMJD2E inh – JMJD2E (human) inhibition; B2RXH2; JMJD2E catalytic domain, FDH-coupled NADH fluorescence (FDH is formaldehyde dehydrogenase); Potency, µM (titrated, usually from 57.1 µM), usual class: inhibitors; 230,000 compounds, 1.6% hits; AID 2147; active = well fitted inhibition curve with a large enough effect, not every such curve was filed as active; inconclusive = small, poorly fitted or top-dose-only effect, or another doubt; inactive = no such curve, though single readings can be large or run the other way; also: nearly all actives have a fitted effect of over 50% in size
Target sequence (B2RXH2 1-337 limits assumed): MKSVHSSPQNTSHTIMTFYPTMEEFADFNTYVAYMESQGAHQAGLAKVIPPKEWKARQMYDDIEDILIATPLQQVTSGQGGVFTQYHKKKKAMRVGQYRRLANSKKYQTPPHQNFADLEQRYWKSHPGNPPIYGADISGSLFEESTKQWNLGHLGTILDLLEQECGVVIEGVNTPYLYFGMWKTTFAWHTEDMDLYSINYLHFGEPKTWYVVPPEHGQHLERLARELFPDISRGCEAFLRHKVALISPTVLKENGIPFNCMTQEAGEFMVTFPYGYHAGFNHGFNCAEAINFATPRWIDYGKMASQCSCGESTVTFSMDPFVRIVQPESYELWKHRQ
Tau FP inhib – inhibitors of human tau fibril formation; K18 P301L tau heparin fibrillization, Alexa594 FP, 6 h; 280,000 compounds, 0.39% hits; Potency, µM (titrated, usually from 57.7 µM), actives largely listed as inhibitors; also: nearly all actives have a fitted effect of over 55% in size
Target sequence (P10636 561-689 P618L limits assumed): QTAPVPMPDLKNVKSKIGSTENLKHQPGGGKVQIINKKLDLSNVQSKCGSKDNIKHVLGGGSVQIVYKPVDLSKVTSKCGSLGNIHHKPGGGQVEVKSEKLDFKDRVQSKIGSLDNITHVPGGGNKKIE
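Compound effects on tau fibrillization are measured by Alexa 594 fluorescence polarization (ex 555, em 632 nm). K18 P301L tau is used at 15 uM with 0.24 uM labeled tracer, and 20 uM heparin induces aggregation over 6 hr at 37 C.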
Tau fluor cs – counter-screen for tau fibril formation inhibitors | AID 1463 | Potency, µM (doses to about 57.7 µM) | tau K18 P301L Alexa594 fluorescence, heparin fibrillization | 280,000 compounds, 0.93% hits; also: nearly all actives have a fitted effect of over 55% in size
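Human K18 P301L tau (15 uM unlabeled plus 0.24 uM Alexa 594-labeled, final) in 100 mM sodium acetate pH 7 was mixed with compound and 20 uM heparin and incubated 6 hr at 37 C.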
LMNA splice mod – changes lamin A minigene splicing in HeLa cells; HeLa LMNA splicing GFP/RFP minigene ratio, 48 h; Potency, µM (doses to about 46.1 µM), most hits filed as inhibitors; 200,000 compounds, 0.01% hits; active = well fitted inhibition curve with a large enough effect in the signal ratio, with a control signal flat, not every such curve was filed as active; inconclusive = small, poorly fitted or top-dose-only effect, or effect the other way, or a change in a side signal; the % refers to the signal ratio
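Read-out is the ratio of GFP to DsRed2 object intensity, acquired by 488 nm laser-scanning cytometry on HeLa lamin A-EGFP minigene reporter cells. Compound incubation 48 hrs at 37 °C in Opti-MEM with 2% FBS; DMSO 0.5% final.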
Tau fibril ThT – blocks human tau fibril formation measured by thioflavin T; recombinant tau K18 P301L (four-repeat tau fragment), heparin-induced fibrillization, ThT fluorescence; Potency, µM (titrated, usually from 57.4 µM), actives largely listed as inhibitors; 270,000 compounds, 2.1% hits; also: nearly all actives have a fitted effect of over 55% in size
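Heparin-induced fibrillization of the P301L-mutant K18 repeat-domain fragment of human tau was followed by ThT binding in quantitative high-throughput format.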
Numbers stand for hits; n = inactive; u = inconclusive; x = no result shown; ! = not confirmed by another sample; [ ] = dose if it differs, or a comment. In the library only some 3.2% were active in any assay of this set; here they are far more common. Unless noted, calls follow the shape of the dose curve; as a rule, active = well fitted curve in the direction sought with a large enough effect; inconclusive = small, poorly fitted or top-dose-only effect, or another doubt; inactive = no such curve, though single readings can be large; an effect the other way counts as inactive or inconclusive.

SMILES	CBFb RUNX1 block	JMJD2E inh	Tau FP inhib	Tau fluor cs	LMNA splice mod	Tau fibril ThT
CCc1ccc(C(=O)/C=C/c2ccc([N+](=O)[O-])o2)cc1	n	n	u	u	u	8.9µM
CCCOc1ccc(-c2nn(-c3ccccc3)cc2C2NC(=O)NC(C)=C2C(=O)OC(C)C)cc1 (centres undefined)	x	x	n	n	x	n
CC(C)=CCC/C(C)=C/CC/C(C)=C/CC/C(C)=C/C(=O)O	n	x	x	x	x	x
COc1ccc(NC(=O)/C(C#N)=C\c2ccc(N3CCOCC3)o2)cc1	u	u	n	u	u	13µM
COc1cc(CNc2ccc3[nH]c(=O)[nH]c3c2)ccc1OCC(=O)NC(C)(C)C	n	u	u	u	n	14.1µM
CNC(=O)c1c(N)sc2c1CCCCC2	n	u	u	n	n	18µM
Nc1ccc(S(=O)(=O)c2cccc(N)c2)cc1	n	n	n	n	n	n
OCCN(CCO)c1ccc2ccccc2c1	n	u	n	n	n	n
COC(=O)C1=C(C(=O)OC)[C@@H]2N(C)c3ccc(OC)cc3[C@@]23C[C@@H](C(=O)OC)N(S(=O)(=O)c2ccc(C(F)(F)F)cc2)C3=N1	n[13.1 µM]	n[11.4 µM]	n[11.6 µM]	n[11.6 µM]	u	n[11.5 µM]
COc1ccc(-c2ccc3c(N)c(C(=O)NC(C)C)sc3n2)cc1OC	u	u	u	18µM[quencher]	x	10µM
COc1ccccc1Nc1nc(-c2cccs2)cs1	n	n	n	u	n	14µM
COc1cc([N+](=O)[O-])cc(/C=N/NC(=O)c2cncc(Br)c2)c1O	x	14.1µM	n	n	x	12.6µM
O=C(NCCN1CCCC1)c1ccccc1Cl	n	n	n	n	x	n
O=C(Nc1ccccc1)Oc1ccc[nH]c1=O	n	22.4µM	n	n	x	x
COC(=O)c1c(NC(=O)COc2cccc(C(F)(F)F)c2)sc2c1CCCC2	x	x	n	n	x	n
CCOC(=O)C1=C(CSc2nc3c(cc2C#N)CCC3)OC(N)=C(C#N)C1c1ccccc1 (centres undefined)	n	n	n	u	n	u
C(=N\Nc1nc(-c2ccccn2)nc2ccccc12)/c1ccccc1	n	8.91µM	n	u	x	n
COc1ccccc1CC(=O)Nc1ccc2nc(Nc3cccc(C(F)(F)F)c3)cc(C)c2c1	x	x	n	6.3µM[quencher]	n	n
COc1cccc(NC(=O)Nc2ccc(C(C)(C)C)cc2)c1	n	n	u	28µM[quencher]	u	n
CC1=NN(c2ccccc2)C(=O)C1N=Nc1ccc(S(N)(=O)=O)cc1 (centres undefined)	n	n	n	n	x	u
COc1ccc(NC(=S)Nc2ccc(OCc3ccccc3)cc2)cc1OC	n	n	n	25.1µM[quencher]	u	u
Cc1ccc(-c2[nH]c3ccccc3c2SCCNC(=O)c2ccc(S(=O)(=O)N3CCOCC3)cc2)cc1	n[2.36 µM]	n	n	3.5µM[quencher]	u	n
C=CC(C1=CC(=O)C(OC)=CC1=O)c1ccccc1 (centres undefined)	u	2.24µM	20µM	14.1µM[quencher]	x	15.8µM
COc1cccc(CNC(=O)C2CCN(S(=O)(=O)c3cn(C)cn3)CC2)c1	x	x	n	n	n	n
COc1ccc(COC(=O)N/N=C2/C[C@@H](O)[C@@H](O)[C@@H]3[C@@H]4C(=O)N([C@@H](C)c5ccccc5)C(=O)[C@H]4CC[C@H]23)cc1	n[13.1 µM]	x	n[11.6 µM]	n[11.6 µM]	x	n[11.5 µM]
SMILES	CBFb RUNX1 block	JMJD2E inh	Tau FP inhib	Tau fluor cs	LMNA splice mod	Tau fibril ThT
COC/C=C/C1=CC2=CC(=O)C(C)(OC(=O)c3cnc4ccccc4n3)C(=O)C2=CN1c1ccccc1 (centres undefined)	u	n[11.4 µM]	u	u	n[9.22 µM]	13µM!
COc1ccccc1CNC(=O)c1ccc2c(c1)N(Cc1cccc(C)c1)C(=O)c1ccccc1S2(=O)=O	x	x	u	n	x	n
COc1ccc(C2C(C#N)=C(C)NC3=C2C(=O)c2ccccc23)cc1 (centres undefined)	n	u	n	n	n	u
O=C(CSc1ncc(-c2ccccc2)[nH]1)Nc1cccc(C(F)(F)F)c1	x	x	u	16µM[quencher]	x	n
COc1cc(C2N(c3ccccc3)CCN2c2ccccc2)ccc1OC(C)=O	n	n	n	n	n	n
COc1cc(-c2nc3ccc(Cl)cn3c2Nc2ccc3c(c2)OCO3)ccc1O	x	x	n	14.1µM[quencher]	x	u
COc1ccc2[nH]c(=O)c(CN(Cc3ccco3)C(c3nnnn3Cc3ccccc3)C(C)C)cc2c1 (centres undefined)	n	u	n	u	u	n
CCOc1ccc(NC2=C(Cl)C(=O)N(Cc3ccccc3)C2=O)cc1	n	n	n	n	n	n
Oc1ccc(NCc2ccc(OCc3ccccc3)cc2)cc1	x	x	n	u	x	u
CN(C)c1cncc(C(=O)O)c1	n	u	n	n	x	n
Cc1nn(-c2ccccc2)c2c1C(c1ccco1)C(C#N)=C(N)O2 (centres undefined)	n	14µM	n	n	n	u
COc1ccc(OC)c(C2C(C#N)=C(N)Oc3c2c(C)nn3-c2cccc(Cl)c2)c1 (centres undefined)	n	u	n	u	u	13µM
CCN1CCN(c2cc(C)c3cc(NC(=O)Cc4ccccc4OC)ccc3n2)CC1	n	u	u	n	n	n
O=C1c2ccccc2-c2onc3ccc(N4CCCC4)c1c23	x	17.8µM	28.2µM	10µM[quencher]	x	8.91µM
COc1cc(/C=N/NC(=O)c2cncc(Br)c2)cc([N+](=O)[O-])c1O	x	7.94µM	n	n	x	12.6µM
COC(=O)C(CCSC)NS(=O)(=O)c1ccccc1Br (centres undefined)	n	x	x	x	x	x
O=C(Nc1ccc(F)cc1)Nc1cc(OCC(F)(F)F)cc(OCC(F)(F)F)c1	n	n	8.9µM	u	u	n
N#C/C(=C/c1ccc(N2CCCCC2)o1)C(=O)Nc1ccc2ccccc2c1	n	25µM	n	u	u	13µM
CN(C)c1ccc(N=Nc2ccccc2C(=O)OCC(=O)Nc2ccccc2C(F)(F)F)cc1	x	n	u	u	n	5.01µM
O=C1C(Cl)=C(NCCN2CCCCC2)C(=O)c2ccccc21	n	n	n	u	x	10µM
Cc1ccc(CNC(=O)C2CCCN(Cc3nc(-c4cccc(C)c4)oc3C)C2)cc1 (centres undefined)	x	x	n	n	x	u
CO/N=C(\C)CCN1CCc2nc(-c3ccccc3)c(-c3ccccc3)cc2C1	n[13.1 µM]	x	u	n[11.6 µM]	x	n[11.5 µM]
O=C1/C(=C/c2cccnc2)CCc2c1[nH]c1ccccc21	n	n	n	n	x	7.1µM
Cn1cc(/C=C2\SC(=S)N(NC(=O)c3cccc(Cl)c3)C2=O)c2ccccc21	n	n	n	n	x	u
Cc1ccc(OCC(=O)NC2CC(C)(C)NC(C)(C)C2)cc1C	n	n	n	n	n	n
COCCCNC(=O)Cn1nc(N2CCN(c3ccccc3)CC2)ccc1=O	x	x	n	n	x	n
COc1cc(/C=C2\SC(=Nc3ccc(O)cc3)NC2=O)cc(OC)c1O	n	n	n	n	x	u
CCc1ccc(/C=N/NC(=O)c2ccccn2)cc1	n	n	n	n	x	n
